A number with no mark means an inactive call.
How the values were obtained:
Experiment in all cases: log2 ratio of Biotin-Ahx-Ub-VS probe labelling (fragment/DMSO); higher = less target engagement (more negative = stronger competition), active = hit call of the paper (q ≤ 0.05, log2 ratio ≤ -1)
Details in all cases: compound concentration: 200 uM; treatment time: 3 h
USP19 = molecular target: T1, USP19 (UniProt O94966)
T1 sequence (whole entry): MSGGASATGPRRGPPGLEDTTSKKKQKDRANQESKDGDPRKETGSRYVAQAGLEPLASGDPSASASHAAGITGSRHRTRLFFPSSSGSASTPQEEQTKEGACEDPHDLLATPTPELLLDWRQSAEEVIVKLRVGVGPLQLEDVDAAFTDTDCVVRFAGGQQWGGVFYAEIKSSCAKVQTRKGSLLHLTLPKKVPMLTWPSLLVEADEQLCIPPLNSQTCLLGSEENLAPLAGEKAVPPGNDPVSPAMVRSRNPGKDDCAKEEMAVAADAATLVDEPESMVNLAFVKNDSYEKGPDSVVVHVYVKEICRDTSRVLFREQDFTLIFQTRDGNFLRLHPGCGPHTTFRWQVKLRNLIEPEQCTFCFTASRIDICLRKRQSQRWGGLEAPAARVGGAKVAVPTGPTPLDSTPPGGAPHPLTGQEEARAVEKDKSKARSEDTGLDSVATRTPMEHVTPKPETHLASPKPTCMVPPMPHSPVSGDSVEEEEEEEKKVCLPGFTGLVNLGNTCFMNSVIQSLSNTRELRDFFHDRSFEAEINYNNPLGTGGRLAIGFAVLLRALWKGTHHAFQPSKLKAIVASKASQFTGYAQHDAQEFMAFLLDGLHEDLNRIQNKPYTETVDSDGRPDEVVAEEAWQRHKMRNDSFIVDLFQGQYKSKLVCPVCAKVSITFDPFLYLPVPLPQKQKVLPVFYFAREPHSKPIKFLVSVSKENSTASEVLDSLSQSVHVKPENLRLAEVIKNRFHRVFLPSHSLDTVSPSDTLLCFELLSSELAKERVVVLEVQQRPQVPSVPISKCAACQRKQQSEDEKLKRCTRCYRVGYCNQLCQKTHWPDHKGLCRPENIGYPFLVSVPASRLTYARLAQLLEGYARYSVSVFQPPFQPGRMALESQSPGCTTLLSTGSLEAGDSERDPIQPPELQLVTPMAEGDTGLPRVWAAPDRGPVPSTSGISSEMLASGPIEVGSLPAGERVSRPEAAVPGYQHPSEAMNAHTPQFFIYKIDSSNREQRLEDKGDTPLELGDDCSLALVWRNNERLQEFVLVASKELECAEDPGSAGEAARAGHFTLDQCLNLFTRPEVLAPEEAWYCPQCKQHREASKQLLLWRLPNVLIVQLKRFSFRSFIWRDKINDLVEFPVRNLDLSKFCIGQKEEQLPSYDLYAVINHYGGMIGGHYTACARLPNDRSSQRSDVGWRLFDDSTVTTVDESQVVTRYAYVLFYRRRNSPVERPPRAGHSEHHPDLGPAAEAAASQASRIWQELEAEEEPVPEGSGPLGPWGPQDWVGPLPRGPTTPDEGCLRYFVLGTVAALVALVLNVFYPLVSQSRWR
How it was run: (§1)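 Labelling with Biotin-Ahx-Ub-VS (0.5 µM final, 1 h) followed a 3 h triplicate treatment of HEK293T lysate (495 µg per sample, Tris/CHAPS/IGEPAL buffer with protease inhibitors) with fragment at 200 µM or vehicle. Labelled DUBs were NeutrAvidin-enriched, digested with LysC and trypsin, and run by diaPASEF LC-MS/MS. The values, average log2 fragment/vehicle ratios by unpaired t-test, come from global-median-normalised Spectronaut label-free quantities. Proteins with ≥2 unique peptides were used.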

USP22 = molecular target: T2, USP22 (UniProt Q9UPT9)
T2 sequence (whole entry): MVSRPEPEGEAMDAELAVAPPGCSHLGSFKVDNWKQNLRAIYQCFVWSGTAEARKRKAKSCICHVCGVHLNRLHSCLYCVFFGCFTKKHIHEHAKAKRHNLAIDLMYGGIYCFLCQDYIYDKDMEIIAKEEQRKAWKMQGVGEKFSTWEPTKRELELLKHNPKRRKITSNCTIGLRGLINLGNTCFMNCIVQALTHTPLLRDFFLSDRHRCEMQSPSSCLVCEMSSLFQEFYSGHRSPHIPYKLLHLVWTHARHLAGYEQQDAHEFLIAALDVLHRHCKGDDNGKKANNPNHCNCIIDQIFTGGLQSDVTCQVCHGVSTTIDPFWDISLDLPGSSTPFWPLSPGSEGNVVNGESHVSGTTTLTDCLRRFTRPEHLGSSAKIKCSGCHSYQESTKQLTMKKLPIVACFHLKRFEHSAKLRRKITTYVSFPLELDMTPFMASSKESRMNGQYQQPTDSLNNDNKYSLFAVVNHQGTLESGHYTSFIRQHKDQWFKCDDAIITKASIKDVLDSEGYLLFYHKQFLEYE
How it was run: as §1

USP24 = USP24 (UniProt Q9UPU5)
How it was run: as §1

USP25 = molecular target: T3, USP25 (UniProt Q9UHP3)
T3 sequence (whole entry): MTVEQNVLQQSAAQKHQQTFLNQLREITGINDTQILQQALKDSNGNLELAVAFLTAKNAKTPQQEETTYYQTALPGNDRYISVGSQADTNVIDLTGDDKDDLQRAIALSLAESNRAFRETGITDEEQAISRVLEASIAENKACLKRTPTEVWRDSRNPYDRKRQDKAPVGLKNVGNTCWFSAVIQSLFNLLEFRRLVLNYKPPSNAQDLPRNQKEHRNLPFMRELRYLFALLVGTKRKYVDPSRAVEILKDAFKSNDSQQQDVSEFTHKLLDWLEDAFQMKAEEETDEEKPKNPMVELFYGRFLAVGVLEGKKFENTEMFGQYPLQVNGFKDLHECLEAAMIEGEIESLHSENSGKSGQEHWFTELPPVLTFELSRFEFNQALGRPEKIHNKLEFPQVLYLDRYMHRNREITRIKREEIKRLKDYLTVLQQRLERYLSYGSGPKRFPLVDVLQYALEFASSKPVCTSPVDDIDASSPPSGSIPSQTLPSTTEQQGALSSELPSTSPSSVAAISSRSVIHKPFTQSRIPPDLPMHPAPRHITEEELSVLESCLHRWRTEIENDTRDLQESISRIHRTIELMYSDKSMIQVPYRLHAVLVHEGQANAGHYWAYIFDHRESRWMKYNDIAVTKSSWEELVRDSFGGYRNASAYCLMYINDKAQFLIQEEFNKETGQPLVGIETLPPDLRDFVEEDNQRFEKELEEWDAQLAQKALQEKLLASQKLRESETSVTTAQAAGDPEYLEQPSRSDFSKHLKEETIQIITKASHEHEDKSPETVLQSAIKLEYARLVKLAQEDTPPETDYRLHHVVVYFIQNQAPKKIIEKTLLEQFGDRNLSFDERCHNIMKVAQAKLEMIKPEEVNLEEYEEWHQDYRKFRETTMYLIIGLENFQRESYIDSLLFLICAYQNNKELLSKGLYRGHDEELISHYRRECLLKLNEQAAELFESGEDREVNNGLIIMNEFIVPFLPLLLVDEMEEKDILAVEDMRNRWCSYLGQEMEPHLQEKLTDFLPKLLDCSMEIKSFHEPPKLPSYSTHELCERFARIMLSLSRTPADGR
How it was run: as §1

USP28 = molecular target: T4, USP28 (UniProt Q96RU2)
T4 sequence (whole entry): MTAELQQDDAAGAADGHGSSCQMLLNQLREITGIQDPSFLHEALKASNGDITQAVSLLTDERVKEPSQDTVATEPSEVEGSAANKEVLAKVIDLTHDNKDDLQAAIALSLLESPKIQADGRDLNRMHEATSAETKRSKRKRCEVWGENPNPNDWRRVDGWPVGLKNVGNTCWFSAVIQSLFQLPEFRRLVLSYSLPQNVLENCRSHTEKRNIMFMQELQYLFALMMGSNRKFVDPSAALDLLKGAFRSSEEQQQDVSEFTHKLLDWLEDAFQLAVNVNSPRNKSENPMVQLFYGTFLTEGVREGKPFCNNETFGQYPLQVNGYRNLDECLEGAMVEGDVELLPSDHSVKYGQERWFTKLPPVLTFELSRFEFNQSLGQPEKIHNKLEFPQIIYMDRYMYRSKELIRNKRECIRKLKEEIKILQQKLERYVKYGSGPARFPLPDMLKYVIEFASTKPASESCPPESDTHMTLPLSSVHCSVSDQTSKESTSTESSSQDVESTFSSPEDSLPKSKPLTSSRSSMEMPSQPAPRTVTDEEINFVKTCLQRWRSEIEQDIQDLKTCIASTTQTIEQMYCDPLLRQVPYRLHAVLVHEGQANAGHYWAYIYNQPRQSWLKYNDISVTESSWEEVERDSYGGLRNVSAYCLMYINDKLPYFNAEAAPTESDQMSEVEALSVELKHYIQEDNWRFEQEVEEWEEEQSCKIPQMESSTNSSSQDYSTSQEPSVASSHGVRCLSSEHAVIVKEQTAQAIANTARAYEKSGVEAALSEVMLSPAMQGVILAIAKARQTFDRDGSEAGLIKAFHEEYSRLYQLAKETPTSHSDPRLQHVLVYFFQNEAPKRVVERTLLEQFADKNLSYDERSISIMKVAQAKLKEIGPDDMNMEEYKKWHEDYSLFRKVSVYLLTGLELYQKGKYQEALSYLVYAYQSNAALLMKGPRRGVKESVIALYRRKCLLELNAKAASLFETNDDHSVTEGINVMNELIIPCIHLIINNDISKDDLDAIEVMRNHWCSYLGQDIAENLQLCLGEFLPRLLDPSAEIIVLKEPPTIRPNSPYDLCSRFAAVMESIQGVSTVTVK
How it was run: as §1

Chain of USP24 (Q9UPU5 whole entry): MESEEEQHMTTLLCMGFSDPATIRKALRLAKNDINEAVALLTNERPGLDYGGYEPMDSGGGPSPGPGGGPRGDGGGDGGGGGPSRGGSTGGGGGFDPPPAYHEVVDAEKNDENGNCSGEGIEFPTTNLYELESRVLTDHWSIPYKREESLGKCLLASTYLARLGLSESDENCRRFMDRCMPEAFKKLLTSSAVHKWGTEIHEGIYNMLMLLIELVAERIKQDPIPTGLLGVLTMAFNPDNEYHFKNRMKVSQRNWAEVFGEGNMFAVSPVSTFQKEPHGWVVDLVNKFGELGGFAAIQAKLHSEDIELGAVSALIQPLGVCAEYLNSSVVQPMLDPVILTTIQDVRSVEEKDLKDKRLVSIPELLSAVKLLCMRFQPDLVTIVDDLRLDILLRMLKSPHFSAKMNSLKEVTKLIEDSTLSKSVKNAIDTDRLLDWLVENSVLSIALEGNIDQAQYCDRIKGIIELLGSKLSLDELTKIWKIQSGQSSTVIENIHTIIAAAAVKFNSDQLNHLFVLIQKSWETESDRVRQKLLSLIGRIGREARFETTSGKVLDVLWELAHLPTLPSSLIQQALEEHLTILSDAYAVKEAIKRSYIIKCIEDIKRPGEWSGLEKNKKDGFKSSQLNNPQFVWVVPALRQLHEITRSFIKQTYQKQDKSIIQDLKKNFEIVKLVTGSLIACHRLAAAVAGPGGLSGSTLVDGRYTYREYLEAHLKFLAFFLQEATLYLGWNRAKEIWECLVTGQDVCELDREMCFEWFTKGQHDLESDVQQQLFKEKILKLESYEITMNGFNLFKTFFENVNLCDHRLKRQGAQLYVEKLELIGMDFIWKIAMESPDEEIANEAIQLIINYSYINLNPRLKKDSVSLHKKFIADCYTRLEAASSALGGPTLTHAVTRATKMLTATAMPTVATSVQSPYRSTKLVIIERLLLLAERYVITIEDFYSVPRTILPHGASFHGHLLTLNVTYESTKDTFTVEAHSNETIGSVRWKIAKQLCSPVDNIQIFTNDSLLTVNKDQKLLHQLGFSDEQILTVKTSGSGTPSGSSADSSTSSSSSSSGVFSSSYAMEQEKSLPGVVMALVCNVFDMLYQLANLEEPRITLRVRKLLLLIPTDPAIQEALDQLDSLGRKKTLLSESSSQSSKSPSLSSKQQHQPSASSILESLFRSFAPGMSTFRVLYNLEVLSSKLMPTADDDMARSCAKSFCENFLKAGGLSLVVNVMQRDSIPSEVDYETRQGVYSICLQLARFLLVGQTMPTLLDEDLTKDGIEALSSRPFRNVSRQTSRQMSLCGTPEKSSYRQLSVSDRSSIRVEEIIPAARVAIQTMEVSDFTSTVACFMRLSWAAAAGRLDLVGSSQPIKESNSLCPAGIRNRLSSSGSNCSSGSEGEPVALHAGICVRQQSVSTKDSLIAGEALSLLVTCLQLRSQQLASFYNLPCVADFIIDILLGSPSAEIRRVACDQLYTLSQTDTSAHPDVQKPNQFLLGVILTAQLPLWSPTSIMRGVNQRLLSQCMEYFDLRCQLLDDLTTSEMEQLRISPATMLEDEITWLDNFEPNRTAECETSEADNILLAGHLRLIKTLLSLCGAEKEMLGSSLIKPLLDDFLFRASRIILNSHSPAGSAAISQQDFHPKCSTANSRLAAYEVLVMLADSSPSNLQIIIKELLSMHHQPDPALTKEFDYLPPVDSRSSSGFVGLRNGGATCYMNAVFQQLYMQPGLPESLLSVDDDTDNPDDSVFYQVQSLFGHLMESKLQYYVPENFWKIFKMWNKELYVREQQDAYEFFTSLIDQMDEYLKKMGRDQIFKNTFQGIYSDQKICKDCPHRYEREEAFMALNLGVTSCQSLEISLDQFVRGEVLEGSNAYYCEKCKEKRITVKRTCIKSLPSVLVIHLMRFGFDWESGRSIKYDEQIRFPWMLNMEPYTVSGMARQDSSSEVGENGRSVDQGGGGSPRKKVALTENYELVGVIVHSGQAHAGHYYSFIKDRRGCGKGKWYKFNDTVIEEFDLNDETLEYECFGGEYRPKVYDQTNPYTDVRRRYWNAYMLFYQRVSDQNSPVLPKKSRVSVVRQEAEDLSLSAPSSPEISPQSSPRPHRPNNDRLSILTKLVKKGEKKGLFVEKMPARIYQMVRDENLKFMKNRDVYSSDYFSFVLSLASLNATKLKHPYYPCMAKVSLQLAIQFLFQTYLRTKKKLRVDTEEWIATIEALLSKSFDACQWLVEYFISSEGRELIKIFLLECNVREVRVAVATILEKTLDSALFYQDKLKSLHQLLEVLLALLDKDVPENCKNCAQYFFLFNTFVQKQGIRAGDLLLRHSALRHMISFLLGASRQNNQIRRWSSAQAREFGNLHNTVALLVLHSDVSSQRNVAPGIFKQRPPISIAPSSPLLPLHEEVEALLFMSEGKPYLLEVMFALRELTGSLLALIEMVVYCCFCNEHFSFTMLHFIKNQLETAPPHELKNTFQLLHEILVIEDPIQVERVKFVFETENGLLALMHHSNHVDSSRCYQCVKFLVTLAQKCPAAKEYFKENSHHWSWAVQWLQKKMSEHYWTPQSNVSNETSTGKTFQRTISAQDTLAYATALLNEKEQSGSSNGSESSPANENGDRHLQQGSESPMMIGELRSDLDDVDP

Question: For `Cl.O=C(CCl)NCCN1CCc2ccccc21`, which “log2 ratio of Biotin-Ahx-Ub-VS probe labelling” value (from here on “log2 ratio”) (USP19) is on record?
Answer: Its value is -0.976.

Question: And the “log2 ratio” value (USP22)?
Answer: Its value is -1.07 (active).

Question: What about the “log2 ratio” value (USP24) of the same compound?
Answer: The value was -1.05 (active).

Question: What about the “log2 ratio” value (USP25) of the same compound?
Answer: The value was -0.576.

Question: What about the “log2 ratio” value (USP28) of the same compound?
Answer: The value was -1.11 (active).

From the supplement of paper PMC11732987, “Enantioselective OTUD7B fragment discovery through chemoproteomics screening and high-throughput optimisation” (Communications Chemistry, 2025)
